Hits are enriched below; roughly 2.2% of the tested compounds scored in any of these assays.
Cardiac RTF inh = cardiac RTF calcium sensitivity inhibitors, primary screen, biochemical, IANBD-TnC fluorescence, EC70 calcium; IANBD-labeled cardiac RTF, Ca2+ fluorescence; inhibition, % at 7.15 µM; actives 0.12% (n = 340,000);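 active = inhibition above the mean inhibition of all tested compounds plus 3 SD, cut at about 17% in these data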;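 note: assay run at fixed EC70 calcium of 1.6 mM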
CRFR2-BP antag = antagonists of CRF-BP/CRF-R2 complex, primary screen, cell-based, HEK293, calcium dye fluorescence, uHTS. actives 0.59% (n = 350,000). inhibition, % at 11.8 µM. CRF-induced calcium fluorescence;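 active = inhibition of the ligand-induced calcium signal above about 50% at the single tested concentration, limit read from the data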
CRFBP-R2 agonist = agonists of CRF-BP/CRF-R2 complex, primary screen, cell-based, HEK293, calcium dye fluorescence, uHTS; CRF-binding protein / CRF receptor 2 complex (human); activation, % at 13.2 µM; actives 0.46% (n = 350,000); AID 588473, 2011; calcium dye fluorescence (FLIPR); percent of saturating CRF peptide response;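 active = activation of at least 50%, plus an integration ratio under a set limit after plate pattern correction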
cardiac RTF act = cardiac RTF calcium sensitivity activators, primary screen, biochemical, IANBD-TnC fluorescence, EC20 calcium | IANBD-labeled TnC RTF fluorescence at EC20 calcium; 0% EC20 calcium, 100% full calcium | activation, % at 7.2 µM | actives 0.24% (n = 340,000);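 active = activation above the mean over all tested compounds plus 3 SD, cut at about 30% in these data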;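 note: rise in fluorescence read as greater calcium sensitivity of cardiac thin filaments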
Myeloid diff 2 = induction of myeloid progenitor differentiation, primary screen, cell-based, flow cytometry, MLPCN library; ER-HoxA9 myeloid progenitors, lysozyme-GFP differentiation; calls only at 10 µM; actives 1% (n = 360,000);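 active = normalized GFP-positive differentiation at or above the plate's own cutoff, the solvent-only control mean plus 3 SD; inconclusive = no clear call, values can overlap the other calls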;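 note: cells exposed to compound for four days before flow analysis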
Myeloid diff CP1 = inducers of myeloid progenitor differentiation, confirmation, cell-based, GFP/Mac1 flow cytometry, cherry pick 01; shares compounds with Myeloid diff 2; ER-HoxA9 myeloid progenitors, GFP/Mac1 double-positive flow; calls only; actives 2% (n = 2,300);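 active = share of green or green-and-red cells above 9 and 9% in run 1 or 4 and 3% in run 2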
GFP autofluor = flagged as fluorescent in myeloid differentiation counter-screen; shares compounds with Myeloid diff 2; ER-HoxA9 myeloid progenitors, no estrogen, GFP autofluorescence flow cytometry; vehicle wells 0%, positive control 100%; fluorescence response, % (test concentration not listed); actives 7.4% (n = 2,300); AID 651707;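 active = over 5% cells positive for green fluorescent reporter, or over 2% positive for both it and APC stain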
A number is an active result; i = inactive; ? = inconclusive; nt = no result shown; + = active, no number.

SMILES | Cardiac RTF inh | CRFR2-BP antag | CRFBP-R2 agonist | cardiac RTF act | Myeloid diff 2 | Myeloid diff CP1 | GFP autofluor
O=C(O)C1C2c3ccccc3C(O)C1(C(=O)O)c1ccccc12 (stereo not drawn) | i | i | i | i | i | nt | nt
COC(=O)C1=C(c2cc3ccccc3s2)C[C@@H]2CC[C@H]1N2C(=O)N1CCCC1 | i | i | i | i | i | nt | nt
O=C1NC(=O)N(CCC2=CCCCC2)C(=O)/C1=C\c1cccs1 | i | i | i | i | i | i | i
CCN(CC)S(=O)(=O)c1ccc(NN=C(C#N)C#N)cc1 | i | i | i | i | i | nt | nt
CC(C)CCn1c(=O)c(C(=O)Nc2ccccc2S(N)(=O)=O)c(O)c2ccccc21 | i | i | i | i | i | i | 8.6
CCOP(=O)(CCP(=O)(OCC)OCC)OCC.C[CH2][Sn]([Cl])([Cl])[CH2]C | i | i | i | i | nt | nt | nt
C=C1C2[C@H](OC(C)=O)[C@@H]3CC(=O)[C@]4(C)OC[C@@]3(C)[C@@]4(O)[C@@H](OC(C)=O)[C@H](OC(C)=O)[C@@]2(COC(=O)c2ccccc2)[C@@H](OC(C)=O)C[C@@H]1O (stereo partly drawn) | i | i | i | i | i | i | i
NC(Cc1ccccc1Cl)c1nn[nH]n1 (stereo not drawn) | nt | i | i | nt | i | nt | nt
CCCCn1c(=O)c(C(=O)Nc2cccc(C)c2)c(O)c2ccccc21 | i | i | i | i | i | nt | nt
CCCCCN1C(=O)c2ccccc2[C@@]2(C(=O)OCC)Cc3cc(OC)ccc3[C@@H]12 | nt | nt | nt | nt | + | i | i
COc1ccc(CC(=O)N2CCN(C)CC2)cc1 | i | i | i | i | i | i | i
Cc1ccccc1C1=NCC(=O)N(CC(=O)NCc2ccco2)c2sc3c(c21)CCCC3 | i | i | i | i | i | i | i
CCCCCCC(=O)N/N=C/c1c(O)n(C(C)CC)c(=S)[nH]c1=O (stereo not drawn) | i | i | i | i | i | i | i
CCCCOCCCn1c(N)c(C(=O)OCCOC)c2nc3ccccc3nc21 | i | i | i | i | i | nt | nt
O=P(NCc1ccccc1)(Oc1ccccc1)Oc1ccccc1 | i | i | i | i | i | nt | nt
Cc1ccc(C(=O)Nc2ccc(Cl)cc2C(=O)c2ccccc2)cc1 | i | i | i | i | i | i | 5.1
COC(=O)C1=C(c2ccc(F)cc2OCc2ccccc2)C[C@@H]2CC[C@H]1N2C(=O)NCCN1CCOCC1 | i | i | i | i | i | nt | nt
COC(=O)C1=C(c2ccc(OC)c(OC)c2)C[C@@H]2CC[C@H]1N2C(=O)NCC1CC1 | i | i | i | i | i | nt | nt
COC(=O)C1=C(c2ccc(OCc3ccccc3)cc2)C[C@@H]2CC[C@H]1N2C(=O)NCCc1ccc(F)cc1 | nt | i | i | nt | i | nt | nt
COC(=O)C1=C(c2ccc(OC(F)(F)F)cc2)C[C@@H]2CC[C@H]1N2C(=O)NC1CCCCC1 | i | i | i | i | i | i | i
CC(=O)Nc1ccc([As](=O)(O)c2ccc([N+](=O)[O-])cc2)cc1 | i | i | i | i | i | i | i
O=C1NC(=O)N(Cc2ccccc2)C(=O)/C1=C/C=C/c1ccco1 | i | i | i | i | i | i | i
CCCCCn1c(=O)c(C(=O)Nc2ccccc2Cl)c(O)c2ccccc21 | i | i | i | i | + | i | i
C=CCn1c(O)c(C=NCCCOc2ccc(CC)cc2)c(=O)[nH]c1=S | i | i | i | i | + | i | i
O=c1[nH]c2ccccc2n1C1CCN(Cc2ccc(-c3nc4ccc(F)cc4nc3-c3ccccc3)cc2)CC1 | nt | nt | nt | nt | + | i | i
SMILES | Cardiac RTF inh | CRFR2-BP antag | CRFBP-R2 agonist | cardiac RTF act | Myeloid diff 2 | Myeloid diff CP1 | GFP autofluor
O=C(NCC(c1cccnc1)N1CCN(c2ccc(F)cc2)CC1)Oc1ccccc1 (stereo not drawn) | i | i | i | i | i | i | i
CCCNC(=O)N1[C@H]2CC[C@@H]1C(C(=O)OC)=C(c1ccc3ccccc3c1)C2 | i | i | i | i | i | i | i
OC(c1ccccc1)(c1ccccc1)c1ccncc1 | i | i | i | i | + | i | i
O=C1NCN(c2ccccc2)C12CCN(C(c1ccccc1OC(F)(F)F)c1nnnn1-c1ccc3c(c1)OCCO3)CC2 (stereo not drawn) | nt | nt | nt | nt | i | nt | nt
CC12CCC(=O)C=C1CC(N1CC1)C1C2CCC2(C)C(O)CCC12 (stereo not drawn) | i | i | i | i | i | nt | nt
CCN(CC)c1ccccc1 | i | i | i | i | i | nt | nt
O=C(/C=C/c1ccc2c(c1)OCO2)c1c(O)n(CCc2ccccc2)c(=O)[nH]c1=O | nt | i | i | nt | i | nt | nt
COC(=O)C1=C(c2cc3ccccc3s2)C[C@@H]2CC[C@H]1N2C(=O)N1CCOCC1 | i | i | i | i | i | i | i
O=C(c1ccc(F)cc1)N1CCC2(CC1)OCCO2 | i | i | i | i | i | nt | nt
O=C(Nc1cccc(OC(=O)N2CCCCC2)c1)N1CCCCC1 | i | i | i | i | i | i | i
c1ccc2c(c1)[IH]c1ccccc1-2 | i | i | i | i | ? | nt | nt
CCOC(=O)[C@]12Cc3ccccc3[C@H]1N(CCC(=O)OC)C(=O)c1ccccc12 | nt | nt | nt | nt | + | i | i
COC(=O)Cn1cc(C=C2C(=O)NC(=O)NC2=O)c2ccccc21 | i | i | i | i | i | nt | nt
O=S(=O)(c1cccc2ccccc12)N1Cc2ccccc2-n2nncc2C1 | nt | i | i | nt | i | nt | nt
C[C@]12CCC3C(CC[C@H]4C[C@@H](O)CC[C@]34C)C1C[C@@H](O)[C@]2(C)O (stereo partly drawn) | i | i | i | i | i | nt | nt
CCOC(=O)C(C)Oc1cc(C)cc2oc(=O)c3c(c12)CCCC3 (stereo not drawn) | i | i | i | i | i | i | i
Cc1cc(C)c2c(ccc3cccc[n+]32)c1 | nt | i | i | nt | ? | nt | nt
CCCCCCC(=O)c1c(O)n(-c2ccccc2OC)c(=O)[nH]c1=O (tested in a mixture with another compound) | nt | i | i | nt | i | nt | nt
O=C1NC(=O)N(Cc2ccc(F)cc2)C(=O)/C1=C\c1ccc(N2CCCC2)cc1 | i | i | i | i | + | i | i
